Assay results from PubChem BioAssay (Tox21).
Inconclusive results are not listed. The source made the active and inactive calls. Unless noted, the call rests on the fitted dose curve; in most records, active means well fitted curve in the direction sought with a large enough effect in the repeat runs; inconclusive means weak or mixed curves; inactive means no such curve, though single readings can be large; an effect the other way counts as inactive or inconclusive.

Assays:
[1] = target: Peroxisome proliferator-activated receptor gamma (Homo sapiens) (UniProt P37231); test: qHTS assay to identify small molecule antagonists of the peroxisome proliferator-activated receptor gamma (PPARg) signaling pathway (AID 743191; calls by dose curve; further: series mostly up to about 63 µM; nearly all actives have a fitted effect of over 30% in size)
Sequence of Peroxisome proliferator-activated receptor gamma (Homo sapiens) (P37231 whole entry, looked up): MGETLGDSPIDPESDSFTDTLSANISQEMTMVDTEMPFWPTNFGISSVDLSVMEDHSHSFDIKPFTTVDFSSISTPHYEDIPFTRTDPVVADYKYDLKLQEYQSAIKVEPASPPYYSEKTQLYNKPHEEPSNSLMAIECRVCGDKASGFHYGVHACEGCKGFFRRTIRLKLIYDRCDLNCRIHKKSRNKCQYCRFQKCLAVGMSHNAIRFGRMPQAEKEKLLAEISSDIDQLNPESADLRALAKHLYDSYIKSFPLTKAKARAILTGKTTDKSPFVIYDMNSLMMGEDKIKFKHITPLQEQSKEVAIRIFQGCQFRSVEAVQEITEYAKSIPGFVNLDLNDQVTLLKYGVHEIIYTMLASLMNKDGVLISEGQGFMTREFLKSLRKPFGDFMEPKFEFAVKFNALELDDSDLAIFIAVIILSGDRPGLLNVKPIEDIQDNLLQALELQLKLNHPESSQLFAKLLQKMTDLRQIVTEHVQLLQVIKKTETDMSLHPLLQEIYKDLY
Method in brief: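 GeneBLAzer PPARg UAS-bla HEK293H cells carrying a UAS-driven beta-lactamase reporter were plated at 3000 cells/well, preincubated 5 h at 37C, then given compound for 17 h at 37C; LiveBLAzer B/G FRET substrate was read after 1 h at room temperature.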

[2] = qHTS assay to identify small molecule antagonists of the peroxisome proliferator-activated receptor gamma (PPARg) signaling pathway - cell viability counter screen (AID 743194); further: nearly all actives have a fitted effect of over 55% in size
Method in brief: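 PPARg-UAS-bla HEK293H cells were plated, rested 5 h at 37 C, then treated with compounds plus rosiglitazone (50 nM final) for 17 h at 37 C; viability was then read by CellTiter-Glo luminescence after 30 min at room temperature.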

[3] = qHTS assay for small molecule agonists of the antioxidant response element (ARE) signaling pathway - cell viability counter screen (AID 743203; calls by dose curve; further: nearly all actives have a fitted effect of over 55% in size)
Method in brief: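 Viability counter screen: stably transfected ARE-bla HepG2 line, 16 hrs compound exposure at 37C/5% CO2, ATP-based CellTiter-Glo luminescence measured in the reporter wells.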

[4] = qHTS assay for small molecule activators of the heat shock response signaling pathway - cell viability counter screen (AID 743209); further: nearly all actives have a fitted effect of over 50% in size
Method in brief: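 Viability of HSE-bla HeLa cells is measured with CellTiter-Glo in the wells already used for the reporter read. Compound exposure lasts 5 h at 37 C, and luminescence is read after 30 min at room temperature.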

[5] = qHTS assay for small molecule activators of the heat shock response signaling pathway (AID 743210; active means well fitted activation curve with a large enough effect in the signal ratio in the repeat runs, with a control signal flat, not every such curve was filed as active; the % refers to the signal ratio; further: series mostly up to about 63 µM)
Method in brief: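 Heat shock element–beta-lactamase HeLa reporter cells; qHTS with compounds for 5 h at 37 C; detection by FRET substrate fluorescence after 2.5 h at RT.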

[6] = target: Peroxisome proliferator-activated receptor delta (Homo sapiens) (UniProt Q03181); test: qHTS assay to identify small molecule agonists of the peroxisome proliferator-activated receptor delta (PPARd) signaling pathway (AID 743212; calls by dose curve)
Sequence of Peroxisome proliferator-activated receptor delta (Homo sapiens) (Q03181 whole entry, looked up): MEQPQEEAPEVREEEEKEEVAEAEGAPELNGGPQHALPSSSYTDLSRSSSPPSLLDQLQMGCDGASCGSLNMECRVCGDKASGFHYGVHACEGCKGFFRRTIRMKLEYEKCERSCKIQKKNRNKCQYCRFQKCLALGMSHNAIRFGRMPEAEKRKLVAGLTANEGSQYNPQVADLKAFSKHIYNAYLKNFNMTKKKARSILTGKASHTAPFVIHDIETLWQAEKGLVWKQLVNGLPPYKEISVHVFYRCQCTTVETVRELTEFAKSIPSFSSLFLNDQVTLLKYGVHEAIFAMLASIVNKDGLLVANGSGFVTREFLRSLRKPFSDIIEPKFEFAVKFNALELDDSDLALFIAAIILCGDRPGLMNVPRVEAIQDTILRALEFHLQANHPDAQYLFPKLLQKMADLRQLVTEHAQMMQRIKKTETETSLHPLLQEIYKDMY
Method in brief: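 Beta-lactamase reporter read by fluorescence (LiveBLAzer B/G FRET, 2 h, room temperature). Test agents, in DMSO, incubated at 37 C with PPARd-bla HEK293H cells.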

[7] = qHTS assay to identify small molecule antagonists of the peroxisome proliferator-activated receptor delta (PPARd) signaling pathway - cell viability counter screen (AID 743213); further: nearly all actives have a fitted effect of over 50% in size
Method in brief: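 HEK293H cells with the PPARd UAS-bla reporter, co-treated 17 h at 37 C with compounds and L165041 (300 nM final), were lysed with CellTiter-Glo. Luminescence indicated viable cell content.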

[8] = target: Bile acid receptor (Homo sapiens) (UniProt Q96RI1); test: qHTS assay to identify small molecule antagonists of the farnesoid-X-receptor (FXR) signaling pathway (AID 743217; active means well fitted inhibition curve with a large enough effect in the signal ratio in the repeat runs, not every such curve was filed as active; the % refers to the signal ratio)
Sequence of Bile acid receptor (Homo sapiens) (Q96RI1 whole entry, looked up): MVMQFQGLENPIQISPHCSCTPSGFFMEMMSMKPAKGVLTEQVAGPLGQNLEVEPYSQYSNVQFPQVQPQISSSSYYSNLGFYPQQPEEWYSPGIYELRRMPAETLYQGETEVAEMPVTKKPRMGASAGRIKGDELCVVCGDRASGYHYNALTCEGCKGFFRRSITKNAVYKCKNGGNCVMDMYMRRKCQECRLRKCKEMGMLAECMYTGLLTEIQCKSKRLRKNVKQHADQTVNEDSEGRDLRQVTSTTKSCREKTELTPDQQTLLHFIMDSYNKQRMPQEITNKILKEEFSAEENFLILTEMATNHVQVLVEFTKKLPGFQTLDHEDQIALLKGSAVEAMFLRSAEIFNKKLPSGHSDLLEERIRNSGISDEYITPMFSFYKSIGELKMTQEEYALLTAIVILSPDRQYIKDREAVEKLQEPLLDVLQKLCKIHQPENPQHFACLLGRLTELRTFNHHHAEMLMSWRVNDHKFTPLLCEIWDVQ
Method in brief: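 Screen of the Tox21 10K library in quantitative HTS format using FXR-UAS-bla HEK 293T reporter cells. Agonist chenodeoxycholic acid, 50 uM final, added with compounds; 16 h incubation at 37 °C; beta-lactamase FRET fluorescence measured.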

[9] = qHTS assay to identify small molecule agonists of the farnesoid-X-receptor (FXR) signaling pathway - cell viability counter screen (AID 743218); further: nearly all actives have a fitted effect of over 45% in size
Method in brief: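 Viability of FXR-bla HEK 293T cells is measured by ATP-based CellTiter-Glo luminescence following 16 h compound treatment at 37 C and a prior 2 h room-temperature beta-lactamase substrate step.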

[10] = target: Bile acid receptor (Homo sapiens) (UniProt Q96RI1); test: qHTS assay to identify small molecule agonists of the farnesoid-X-receptor (FXR) signaling pathway (AID 743220; active means well fitted activation curve with a large enough effect in the signal ratio in the repeat runs, not every such curve was filed as active; the % refers to the signal ratio)
Method in brief: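 FXR-UAS-bla HEK 293T cells carrying a UAS-driven beta-lactamase reporter were plated for 5 h at 37C/5% CO2, then exposed to DMSO-dissolved Tox21 10K compounds for 16 h at 37C. A LiveBLAzer B/G FRET substrate was loaded for 2 h at room temperature before fluorescence reading.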

[11] = qHTS assay to identify small molecule antagonists of the farnesoid-X-receptor (FXR) signaling pathway - cell viability counter screen (AID 743221; active means well fitted cell-killing curve with a large enough effect in the repeat runs, not every such curve was filed as active; further: nearly all actives have a fitted effect of over 50% in size)
Method in brief: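 Quantitative HTS of the Tox21 10K library run in parallel with the beta-lactamase reporter read. HEK 293T cells carrying a UAS-driven bla reporter got compound and 50 uM CDCA (final) for 16 h; ATP-based luminescence followed.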

[12] = target: Vitamin D3 receptor (Homo sapiens) (UniProt P11473); test: qHTS assay to identify small molecule agonists of the vitamin D receptor (VDR) signaling pathway (AID 743222; calls by dose curve)
Sequence of Vitamin D3 receptor (Homo sapiens) (P11473 whole entry, looked up): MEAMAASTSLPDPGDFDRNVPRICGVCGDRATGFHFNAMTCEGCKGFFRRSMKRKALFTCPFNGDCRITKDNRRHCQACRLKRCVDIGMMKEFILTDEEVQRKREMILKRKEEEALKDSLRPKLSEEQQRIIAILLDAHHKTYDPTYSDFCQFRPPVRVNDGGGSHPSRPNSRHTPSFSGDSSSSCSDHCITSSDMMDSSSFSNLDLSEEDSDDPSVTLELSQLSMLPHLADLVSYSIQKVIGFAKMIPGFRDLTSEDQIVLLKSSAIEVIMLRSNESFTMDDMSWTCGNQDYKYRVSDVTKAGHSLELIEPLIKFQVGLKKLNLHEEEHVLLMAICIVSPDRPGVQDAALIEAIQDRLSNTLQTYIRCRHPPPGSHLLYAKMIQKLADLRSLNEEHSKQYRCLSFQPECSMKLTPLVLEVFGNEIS
Method in brief: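 Fluorescence from cleaved LiveBLAzer B/G FRET substrate served as readout. VDR-bla cells had been treated 16 h at 37C with test compounds in DMSO, following a 4 h settling period, and substrate was loaded for 2 h at RT.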

[13] = target: Vitamin D3 receptor (Homo sapiens) (UniProt P11473); test: qHTS assay to identify small molecule antagonists of the vitamin D receptor (VDR) signaling pathway (AID 743223; active means well fitted inhibition curve with a large enough effect in the signal ratio in the repeat runs, not every such curve was filed as active; the % refers to the signal ratio)
Method in brief: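 Fluorescence from LiveBLAzer B/G FRET substrate, read after 2 h at room temperature, reflects beta-lactamase reporter activity in VDR-bla cells treated 16 h at 37C with compounds and agonist 1alpha,25-dihydroxyvitamin D3 (3 nM final).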

[14] = qHTS assay for small molecule agonists of the antioxidant response element (ARE) signaling pathway (AID 743202; active means well fitted activation curve with a large enough effect in the signal ratio in the repeat runs, not every such curve was filed as active; the % refers to the signal ratio)
Method in brief: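 Following a 16 h, 37 C exposure of reporter HepG2 cells (ARE-driven beta-lactamase, 2,000 cells/well) to compounds, FRET substrate was applied for 2 h at room temperature and fluorescence intensity recorded.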

[15] = qHTS assay to identify small molecule agonists of the peroxisome proliferator-activated receptor delta (PPARd) signaling pathway - cell viability counter screen (AID 743211); further: nearly all actives have a fitted effect of over 55% in size
Method in brief: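 Viability of GeneBLAzer PPARd UAS-bla HEK293H cells was assessed after 17 h compound incubation at 37C, using CellTiter-Glo reagent added after the reporter read and luminescence recorded 30 min later.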

[16] = target: Peroxisome proliferator-activated receptor delta (Homo sapiens) (UniProt Q03181); test: qHTS assay to identify small molecule antagonists of the peroxisome proliferator-activated receptor delta (PPARd) signaling pathway (AID 743215; active means well fitted inhibition curve with a large enough effect in the signal ratio in the repeat runs, not every such curve was filed as active; the % refers to the signal ratio;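 further: cells stimulated with agonist L165041 at 300 nM final during compound exposure; series mostly up to about 62 µM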)
Method in brief: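 Plated HEK293H PPARd-bla cells rested 5 h at 37 C and 5% CO2. Compound, then agonist L165041 at 300 nM final, was added; 17 h at 37 C followed. Substrate loading, 2 h room temperature, fluorescence measured.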

[17] = qHTS assay to identify aromatase inhibitors - cell viability counter screen (AID 743084);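 further: cells stimulated with testosterone during compound exposure; nearly all actives have a fitted effect of over 55% in size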
[18] = qHTS assay to identify small molecule that activate the aryl hydrocarbon receptor (AhR) signaling pathway - cell viability counter screen (AID 743086);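 further: HepG2 liver cells carrying the AhR DRE luciferase reporter; series mostly up to about 70 µM; nearly all actives have a fitted effect of over 45% in size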
Method in brief: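 HepG2-AhR-luc (HG2L7.5c1) cells, 4000/well, were preincubated 5 h at 37C, exposed to compound in qHTS format for 24 hr at 37C, then given CellTiter-Fluor for 30 min; viability was read as fluorescence in the reporter wells.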

[19] = target: Aryl hydrocarbon receptor (Homo sapiens) (UniProt P35869); test: qHTS assay to identify small molecule that activate the aryl hydrocarbon receptor (AhR) signaling pathway (AID 743085);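 further: HG2L7.5c1 human HepG2 liver cells with stably integrated DRE-driven firefly reporter; series mostly up to about 70 µM; nearly all actives have a fitted effect of over 15% in size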
Sequence of Aryl hydrocarbon receptor (Homo sapiens) (P35869 whole entry, looked up): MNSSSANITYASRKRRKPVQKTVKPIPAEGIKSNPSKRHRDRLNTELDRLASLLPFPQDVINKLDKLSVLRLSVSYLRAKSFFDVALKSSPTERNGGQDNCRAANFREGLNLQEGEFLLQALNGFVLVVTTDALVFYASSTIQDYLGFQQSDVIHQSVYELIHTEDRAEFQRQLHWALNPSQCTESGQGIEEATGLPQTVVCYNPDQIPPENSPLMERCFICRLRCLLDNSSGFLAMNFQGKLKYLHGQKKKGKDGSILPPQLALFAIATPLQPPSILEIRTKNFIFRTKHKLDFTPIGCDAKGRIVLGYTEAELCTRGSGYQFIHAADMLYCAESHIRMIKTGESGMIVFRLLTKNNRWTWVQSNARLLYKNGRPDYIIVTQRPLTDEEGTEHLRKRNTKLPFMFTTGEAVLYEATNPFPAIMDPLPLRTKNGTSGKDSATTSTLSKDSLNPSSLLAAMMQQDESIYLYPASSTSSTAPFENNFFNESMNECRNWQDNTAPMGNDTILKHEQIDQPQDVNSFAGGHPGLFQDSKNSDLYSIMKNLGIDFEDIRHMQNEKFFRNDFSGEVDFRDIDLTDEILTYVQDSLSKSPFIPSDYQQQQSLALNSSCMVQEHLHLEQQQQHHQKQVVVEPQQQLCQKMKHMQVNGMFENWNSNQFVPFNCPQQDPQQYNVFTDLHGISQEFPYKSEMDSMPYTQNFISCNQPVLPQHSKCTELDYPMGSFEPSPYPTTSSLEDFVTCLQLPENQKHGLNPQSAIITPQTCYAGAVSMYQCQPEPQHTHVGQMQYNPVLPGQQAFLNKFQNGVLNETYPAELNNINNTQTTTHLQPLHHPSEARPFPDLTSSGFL
Method in brief: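 Steps: seed HepG2-AhR-luc cells; allow 5 h at 37C; pin-transfer test compound or vehicle; incubate 24 h at 37C; add viability dye (30 min, 37C) and read fluorescence; add luciferase substrate (30 min, RT) and read luminescence.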

Measured: Potency

Cc1nc2n(c(=O)c1CCN1CCC(C(=O)c3ccc(F)cc3)CC1)CCS2
not listed: [14] | [15] | [16] | [17] | [18] | [19]
inactive: all other assays above

CCCCCCCCCCCCCCCCCCN(C)C
not listed: [1] | [2] | [8] | [9] | [10] | [17] | [18] | [19]
inactive: all other assays above

O=C1OC(=O)c2ccccc21
not listed: [1] | [9] | [19]
inactive: all other assays above

Nc1ccc(C(=O)OCC(O)CO)cc1 (stereo not given)
inactive: [1] | [2] | [14] | [4] | [5] | [15] | [7] | [11] | [12] | [13]

C/C=C(\C)C(=O)OCC/C=C\CC
not listed: [1] | [2] | [9] | [17] | [19]
inactive: all other assays above

CC(=O)OC[C@H]1O[C@@H](OC(C)=O)[C@H](OC(C)=O)[C@@H]1OC(C)=O
not listed: [7] | [14] | [17] | [18] | [19]
inactive: all other assays above

CC(C)COC(=O)/C=C/c1ccccc1
not listed: [1] | [17]
inactive: all other assays above

CCCCCN(CCCOC)C(=O)C(CCC(=O)O)NC(=O)c1ccc(Cl)c(Cl)c1 (stereo not given)
not listed: [2] | [4] | [8] | [9] | [10] | [17] | [18] | [19]
inactive: all other assays above

CC(=O)OC(C)(C)Cc1ccccc1
not listed: [1] | [3] | [14] | [17] | [19]
inactive: all other assays above
